Screening data: PubChem BioAssay, National Center for Advancing Translational Sciences (NCATS)
The list is not random: actives were taken first. Their share in the collection is about 20%.
Cycloheximide cs – counter-screen for Shiga toxin inhibitors: cycloheximide protein synthesis inhibition. cell reporter, cycloheximide protein synthesis inhibition counterscreen. max response, %. 300,000 tested, 12% active. AID 2314; in the data active = max response mostly above about 13%, no sharp cut-off; inactive = mostly below about 14%; also: read at 38.3 µM for the half of the compounds with a filed dose; 0% is about no effect
Pf growth 48h – inhibits P. falciparum growth in the first generation, 48 h; P. falciparum luciferase growth in erythrocytes, 48 h; Potency, µM (series often up to 28.7 µM), for inactives: top-dose activity change, negative = inhibition, hits mostly inhibitors; 310,000 tested, 5.9% active; AID 504832; also: potency is read from the fitted curve at half-maximal effect; % is scaled to controls: 0 for no effect and ±100 for the full control effect
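Growth was read as firefly luciferase luminescence after a 48 h, 37 C, 5% CO2 exposure of compounds to reporter-bearing P. falciparum cultures (0.1% parasitemia, 2% hematocrit final) in Albumax-supplemented RPMI 1640.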
Shiga toxin inh – Shiga toxin inhibition; AID 2315; inhibition, % at 38.7 µM; Vero cells, Shiga toxin protein synthesis inhibition reporter; 290,000 tested, 9.2% active; in the data active = inhibition mostly above about 28%, no sharp cut-off; inactive = mostly below about 43%; also: 0% is about no effect
HCMV inh – human cytomegalovirus inhibition | HFF cells, HCMV-luciferase reporter, 72 h; active compounds read low | activity change, negative = inhibition, % at 57.5 µM | 410,000 tested, 4.5% active; in the data active = activity change below about -60%; inconclusive = no clear call, values can overlap the other calls; inactive = above about -39%; also: % is scaled to controls: 0 for no effect and ±100 for the full control effect
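Two-dose cell screen: HFF monolayers treated with compounds and infected with luciferase-expressing HCMV at 1 PFU/cell, 72 h at 37C, then lysed for luciferase measurement.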
Pf growth 96h – P. falciparum growth inhibition at 96 hours. P. falciparum luciferase reporter growth, 96 h. Potency, µM (top dose mostly 28.7 µM), for inactives: at the highest dose activity change, negative = inhibition, hits mostly inhibitors. 320,000 tested, 6.9% active. AID 504834; also: potency is read from the fitted curve at half-maximal effect; % is scaled to controls: 0 for no effect and ±100 for the full control effect
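Luminescence readout: decreased luciferase signal marks inhibited growth of reporter-expressing P. falciparum in infected red cells (2% hematocrit, 0.05% parasitemia final), exposed to compound two generations (96 h, 37 C, 5% CO2).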
An asterisk follows results filed as active; i = inactive; ? = inconclusive; / = no result shown; ! = not active in a repeat. Unless noted, calls follow the shape of the dose curve; as a rule, active = well fitted inhibition curve with a large enough effect; inconclusive = small, poorly fitted or top-dose-only effect, or another doubt; inactive = no such curve, though single readings can be large or run the other way.

SMILES | Cycloheximide cs | Pf growth 48h | Shiga toxin inh | HCMV inh | Pf growth 96h
CC(=O)c1cccc(OCC(=O)N2CCN(c3ccc(C(F)(F)F)cn3)CC2)c1 | 8.9 | -28.3% | 12.4 | -19.4 | 7.38µM*
COc1ccc2nc3c(nc2c1)CCCC3 | 33.2* | 34.5% | 30.9 | -23.4 | 45.8%
OCCCCNCc1ccc(OCc2ccccc2Cl)cc1 | 24.7* | ? | 25.5 | ? | ?
Cc1c(Cl)ccc2c(C(=O)Nc3cc(C(C)(C)C)on3)cc(-c3ccccn3)nc12 | 5.6 | 0.0% | -6.9 | -16.2 | 2.08µM*
COc1ccccc1OCc1ccc(C(=O)Nc2ccccc2)cc1 | / | 94.6% | / | -39.3 | 142.5%
O=C(Nc1ccccc1F)c1ccc(CSc2ncccn2)cc1 | 30.1* | 332.1% | 86.4* | 2.8 | ?
COc1ccc(OCC(O)CN(CCO)CC(O)Cn2ccc3ccccc32)cc1 (stereo unspecified) | 1.0 | ? | -10.3 | -12.0 | 7.2%
CC1(C)CC(=O)c2sc(NC(=O)C(C)(C)C)nc2C1 | 40.2* | 95.0% | 92.1* | 59.1 | 34.2%
COc1ccc(N=c2oc3cc(O)ccc3cc2C(=O)Nc2ccccn2)cc1OC | 17.8 | 4.65µM* | 92.7 | 8.9 | -10.5%
Cc1ccc(Oc2ccc(C(=O)NCc3ccncc3)cc2)cc1 | -0.7 | ? | -5.3 | -82.7* | ?
CCN(c1ccccc1)S(=O)(=O)c1ccc(-c2cc(C)no2)s1 | / | / | / | 0.0 | /
O=C(NCCc1ccc(Cl)cc1)c1ccc2nccnc2c1 | 52.2* | 155.1% | 67.0* | 40.6 | 111.4%
O=C(NC1CCCC1)C(c1cccnc1)N(Cc1ccccc1)C(=O)c1csnn1 (stereo unspecified) | -5.2 | -1.0% | 20.1 | -25.2 | -18.7%
CC(CC(=O)Nc1ccc2c(c1)c(=O)n(C)n2-c1ccccc1F)c1ccccc1 (stereo unspecified) | / | / | / | -22.4 | /
CC(=O)c1cccc(NC(=S)NCCCCc2ccccc2)c1 | -1.6 | -21.5% | -12.1 | -23.9 | 9.28µM*
Clc1ccc(CSc2ccc(-c3cccnc3)nn2)cc1 | 27.1* | 18.1% | 32.9 | 0.0 | ?
COc1ccccc1-n1c(/C=C/c2ccc(O)cc2)nc2ccccc2c1=O | 6.7 | 13.1µM* | 15.5 | -32.5 | -6.8%
CC(CCl)OC(C)CCl (stereo unspecified) | / | 20.7% | / | -73.8* | 36.8%
O=c1/c(=C/c2ccc(O)cc2)sc2n1CCCN=2 | 21.1 | 112.1% | 103.9* | -18.0 | 231.3%
Cc1c(CN(C)C(=O)c2ccc(Br)o2)cnn1C | 7.1 | 23.7% | 27.5 | 34.8 | 87.0%
Cc1noc(C)c1COc1cccc(C(=O)NC(C)(C)C)c1 | -1.4 | 0.0% | -10.7 | 46.6 | 15.6%
COc1ccc(CCN2CC(C(=O)NCCCn3nc(C)cc3C)CCC2=O)cc1 (stereo unspecified) | 7.6 | 28.6% | -6.0 | -23.4 | 29.4%
CCN(CC)c1ccc(C=Nc2ccccc2)c(O)c1 | 5.0 | ? | 35.2 | -4.9 | ?
O=C(NCCSCc1ccccc1)c1ccc(C2SCC(=O)N2Cc2ccccc2)cc1 (stereo unspecified) | -1.6 | / | -5.7 | -26.3 | 7.38µM*
Cc1ccc(S(=O)(=O)Nc2c(C)n(C)n(-c3ccccc3)c2=O)cc1 | -1.2 | 2.9% | 23.1 | -97.8*! | 1.6%
SMILES | Cycloheximide cs | Pf growth 48h | Shiga toxin inh | HCMV inh | Pf growth 96h
COc1cc2c(cc1NC(=O)c1cccnc1)CCCC2 | 19.9* | 13.7% | 22.9 | 36.5 | ?
COc1ccc(-c2csc(N3CCSCC3)n2)cc1 | 55.6* | 103.8% | 95.1* | -12.1 | 184.3%
N/C(=N\OC(=O)c1ccc2c(c1)OCO2)c1cccc(Br)c1 | 30.4* | 36.0% | 86.8* | 61.5 | 1.2%
O=C(CSc1nc2ncccc2[nH]1)NC1CCCCC1 | 4.3 | 1.5% | -5.1 | 33.3 | 6.0%
COc1ccc(-c2coc3cc(OC(C)=O)ccc3c2=S)cc1 | / | / | / | -5.4 | /
CCN(CC(=O)Nc1ccc(NC(C)=O)cc1)C(=O)/C=C/c1ccc([N+](=O)[O-])cc1 | / | ? | / | -20.7 | 17.3%
Cc1ccccc1Nc1cc(C(=O)NCc2cccs2)c2ccccc2n1 | / | / | / | -6.2 | /
Cc1ccc(NC(=O)CSc2nccn2Cc2ccco2)c(C)c1 | 51.8* | 191.8% | 60.7* | / | 5.2%
CCCCn1c(N)c(N(Cc2ccccc2OC)C(=O)C(C)Oc2ccc(Cl)cc2)c(=O)[nH]c1=O (stereo unspecified) | 0.4 | ? | 12.6 | 57.8 | ?
O=C(NCCCNC(=O)c1c(Cl)cccc1Cl)c1c(Cl)cccc1Cl | / | / | / | -3.3 | /
Cc1cccc(CN2C(=O)c3ccccc3S(=O)(=O)c3ccc(C(=O)OCC4CCCO4)cc32)c1 (stereo unspecified) | / | / | / | -6.9 | /
Cc1c(Cl)cccc1NC(=O)N1CCC(CN2CCCC2)CC1 | / | / | / | -22.9 | /
COc1ccc(CSc2nc(C)cc(C)c2S(C)(=O)=O)cc1 | 5.4 | 102.5% | -6.8 | -26.1 | -0.3%
Cc1ccc(/C=N/Nc2ccc(Cl)c(C(=O)O)c2)s1 | 103.6* | 301.9% | 149.7* | 117.0 | i
CCCC1(CC)C(=O)NC(=O)N=C1N (stereo unspecified) | / | / | / | 22.4 | /
Cc1ccc(S(=O)(=O)n2ccc(-c3cccc(OCc4c(F)cccc4Cl)c3)n2)cc1 | -1.8 | 3.7µM* | 33.0 | 17.3 | 0.738µM*
COc1ccc([N+](=O)[O-])cc1NCc1ccco1 | 1.5 | 29.2% | 20.6 | ? | 7.9%
Cc1cc(=O)oc2c3c(cc(OCC(=O)NCc4ccncc4)c12)OC(C)(C)CC3 | -1.7 | ? | -10.3 | -4.9 | 10.4µM*
OC[C@H]1NC[C@@H](O)[C@@H](O)[C@@H]1O | -5.9 | / | 6.7 | / | /
Clc1ccc(OCc2cnc(Cl)s2)cc1 | 25.6* | 39.7% | 49.5 | -13.2 | 70.5%
COc1ccc(CN2CCCC(CO)(Cc3ccc(F)cc3F)C2)cc1 (stereo unspecified) | -1.5 | -17.1% | -5.1 | -4.4 | 10.4µM*
Cn1cnc(S(=O)(=O)N2CCC(C(=O)Nc3ccc(C#N)cc3)CC2)c1 | / | / | / | 11.8 | /
CN(C)c1cc[n+](CC(=O)Nc2ccc(Cl)c([N+](=O)[O-])c2)cc1 | -3.0 | 1.17µM* | / | -95.6* | -18.2%
CC(=O)/C(N=Nc1ccc2c(c1)OCCO2)=C(\C)O | 81.6* | i | 135.6* | -70.7* | i
CC(=O)c1cccc(NC(=O)Cn2cnc(S(=O)(=O)N3CCCCC3)c2)c1 | -3.8 | 1.1% | -5.9 | 0.0 | 23.5%
CC1(C)C2CCC(CN=C(N)CSS(=O)(=O)O)C1C2 (stereo unspecified) | / | / | / | -38.4 | /
CC(C)OC(=O)CC(=O)CSc1nc2c(cc1C#N)CCC2 | 14.2 | 0.8% | 24.5 | -0.9 | 26.5%
Cc1cc(C)c(S(=O)(=O)c2ccccc2)c(=O)[nH]1 | 18.0* | 34.8% | 13.3 | 5.6 | 3.0%
CCn1ncc2c(OCc3ccc(C#N)cc3)cc(C)nc21 | -1.6 | / | -17.5 | 19.7 | 14.7µM*
